Compound activity: PubChem, Paczesny and Yang Labs, IUPUI and University of Michigan
ST2 inh = IL1RL1 inhibition; Q01638; AlphaLISA ST2-Fc/biotin-IL-33 interaction, 1 h; inhibition, % for hits at 17 µM; actives 2.3% (n = 78,000); in the data active means inhibition above about 30%
Target sequence (Q01638 whole entry, looked up): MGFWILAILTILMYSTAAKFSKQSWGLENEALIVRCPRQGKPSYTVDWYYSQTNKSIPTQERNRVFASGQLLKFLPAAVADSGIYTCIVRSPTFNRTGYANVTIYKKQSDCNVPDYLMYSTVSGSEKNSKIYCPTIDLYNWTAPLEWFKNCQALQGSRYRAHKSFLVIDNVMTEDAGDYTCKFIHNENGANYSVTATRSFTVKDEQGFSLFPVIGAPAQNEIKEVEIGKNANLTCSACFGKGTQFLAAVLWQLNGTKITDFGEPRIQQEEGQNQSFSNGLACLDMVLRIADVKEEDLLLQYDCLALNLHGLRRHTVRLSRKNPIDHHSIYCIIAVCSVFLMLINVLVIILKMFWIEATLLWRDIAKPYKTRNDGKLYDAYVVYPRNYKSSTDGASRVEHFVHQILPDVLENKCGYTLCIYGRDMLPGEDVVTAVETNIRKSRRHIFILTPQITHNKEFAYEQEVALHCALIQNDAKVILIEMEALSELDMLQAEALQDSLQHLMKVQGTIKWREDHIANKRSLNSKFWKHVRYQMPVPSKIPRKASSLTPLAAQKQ
Large screens that a line does not name were inactive; ! = not active in a repeat. This excerpt belongs to a sample that is enriched for hits.

Fc1ccc2c(c1)Sc1ccccc1N2	ST2 inh 36%
CCN(CCn1cccn1)C(=O)c1cc(Cn2cnc3ccccc32)[nH]n1	none
Cn1c(SCC(=O)Nc2cccc(Cl)c2)nc2c([nH]c3ccccc32)c1=O	none
COc1ccc(S(=O)(=O)N=C2C=CC(=O)c3ccccc32)cc1	ST2 inh 39%
CC(C)(C)c1ccc(S(N)(=O)=O)cc1	none
Cc1ccc(NCC2OCc3ccccc3CO2)cc1	ST2 inh 97%
Cc1ccc(C2=NNC3(S2)C(=O)Nc2ccc(C)cc23)cc1 (centres undefined)	ST2 inh 44%
Brc1ccc(-c2noc(COc3ccccc3)n2)cc1	none
Cc1cccc(S(=O)(=O)N2CCSC2c2ccc(Br)cc2)c1 (centres undefined)	none
Oc1ccc(Cl)cc1C1=Nc2ncnn2C(c2ccccc2)C1 (centres undefined)	none
Cc1cc(N2CCC(C)CC2)nc2ccc(NC(=O)CCC(=O)N3CCCC3)cc12	none
Cc1ccc(C2C3=C(Nc4c2c(=O)[nH]c(=O)n4C)c2ccccc2C3=O)cc1Cl (centres undefined)	ST2 inh 32%
O=C(CC1CCCCC1)Nc1cccc([N+](=O)[O-])c1	none
COc1cccc(Nc2ncnc3sc4c(c23)CCCC4)c1	none
CN1CCN(CCn2c(C(C)(C)C)cn3c4ccccc4nc23)CC1	none
COC(=O)c1ccc(NS(=O)(=O)c2cc(Br)cc3c2N(C(C)=O)C(C)C3)cc1 (centres undefined)	none
CC(=O)NC(=O)c1cc2ccccc2oc1=Nc1cccc(C(F)(F)F)c1	none
COc1ccc(S(N)(=O)=O)cc1	none
CNc1ccc(-c2noc([C@@H]3CCCN3C3CCCCC3)n2)cn1	none
COc1ccc(-c2nc3c4c5c(sc4ncn3n2)CCCCC5)cc1OC	none
COc1cc2c(cc1OC)CN(Cc1cccc([N+](=O)[O-])c1)CC2	none
COc1ccc(-c2nc(C#N)c(N3CCOCC3)o2)cc1	none
Clc1ccccc1OCCCCN1CCNCC1	none
Cc1ccc(S(=O)(=O)N(CC(=O)NC2CC2)Cc2ccc(Cl)cc2)cc1	none
COc1ccc(C)cc1NS(=O)(=O)c1ccc(CC(C)C)cc1	none
CN1CCCC(CN(CCc2ccccc2)C(=O)C2=CCCC2)C1 (centres undefined)	none
O=C(Nc1nc(-c2ccccn2)cs1)c1ccc(Oc2ccccc2)cc1	none
Cc1noc(C)c1-c1nc(CC(C)C)nn1-c1ccc2c(c1)OCO2	none
O=C1NC(=O)c2cc(Nc3ccccc3)c(Nc3ccccc3)cc21	none
COCCCn1ccnc1-c1cc(OC)ccc1-n1cccn1	none
COc1ccccc1CN(C(=O)c1ccc2nc(C)[nH]c2c1)C1CC1	none
O=c1nc(-c2ccccc2)c2ccccc2[nH]1	none
COC(=O)[C@@H]1Cc2ncn(Cc3ccc(Cl)cc3)c2CN1S(C)(=O)=O	none
CN(C)S(=O)(=O)c1ccc(C(O)=C2C(=O)C(=O)N(Cc3cccnc3)C2c2ccccc2)cc1 (centres undefined)	none
COc1cc(NC(=O)O[C@@H]2CO[C@H]3[C@@H]2OC[C@@H]3NC(=O)COc2ccccc2)cc(OC)c1	none
N#CC1=C(N)Oc2cc(O)c(Cl)cc2C1c1ccc(F)cc1 (centres undefined)	none
Cc1ccc(-c2cc(C(=O)O)c3cc4c(C(=O)O)cc(-c5ccc(C)o5)nc4cc3n2)o1	ST2 inh 91%
Cc1cccc(-c2nc(CN3CCCCC3)c(C)o2)c1	none
O=C(c1cn(C(c2ccccc2)c2ccccc2)nn1)N1CCC(c2ccccc2Cl)C1 (centres undefined)	none
Cc1c(C)n2c3c(cccc13)CCC2	ST2 inh 52%
COc1ccc(C2CC(c3cccs3)=NN2C(C)=O)cc1 (centres undefined)	none
Cc1ccc(C2C3=C(Nc4c2c(=O)[nH]c(=O)n4C)c2ccccc2C3=O)cc1 (centres undefined)	ST2 inh 38%
CCN(C(=O)c1cc2cc3ccc(OC)cc3nc2o1)c1ccc(F)cc1	none
CCCN1CCC2(CC1)C1CN(CCC)CC=C1C(C#N)=C(N)C2(C#N)C#N (centres undefined)	none
O=C1NC(=Nc2ccccc2Cl)S/C1=C/c1ccc([N+](=O)[O-])cc1	ST2 inh 31.0%
CC(C)Cc1ncc2c(n1)CN(C(=O)CC1C(=O)NCCN1C(C)C)C2 (centres undefined)	none
COc1ccc(OC)c(/C=C2\SC(c3ccccc3)=NC2=O)c1	ST2 inh 51%
Clc1ccc2nc(CSc3nncn3-c3ccccc3)c(Cl)n2c1	none
NC(=O)c1ccccc1	none
O=c1c2ccccc2nc(/C=C/c2ccc([N+](=O)[O-])o2)n1Cc1ccccc1	none
Cc1cc(C)nc(NS(=O)(=O)c2ccc(NCc3nc4ccccc4n3C)cc2)n1	none
NC(=O)c1cnc2n1CCN(C(=O)c1ccccc1N1CCOCC1)C2	none
Cc1ccc(N(CC(=O)Nc2ccccc2C(N)=O)S(=O)(=O)c2ccccc2)cc1C	none
NS(=O)(=O)c1ccc(CCNC(=O)c2ccccc2NC(=O)C2=CSCCO2)cc1	none
Cc1nn(C)c(C)c1CCC(=O)NCc1noc(-c2c(F)cccc2F)n1	none
CC1(C)CC(=O)C(C(C2=C(O)CC(C)(C)CC2=O)c2ccc(F)cc2)C(=O)C1 (centres undefined)	none
Cn1c(=O)cc2c3c(c(Nc4ccccc4)ccc31)C(=O)c1ccccc1-2	ST2 inh 40%
COC(=O)c1ccc(N2C(=O)CC(N3CCN(Cc4ccc(Cl)cc4)CC3)C2=O)cc1 (centres undefined)	none
Cc1ccccc1NC(=O)C(NS(=O)(=O)c1cccs1)C(C)C (centres undefined)	none
COc1ccc(C2=NN(S(=O)(=O)c3ccccc3)C(c3ccc(C)cc3)C2)cc1OC (centres undefined)	none
CCOC(=O)c1cnc2ccccc2c1Nc1cccc(C)c1	none
Cc1[nH]n(-c2ccccc2)c(=O)c1C(c1ccco1)c1c(C)[nH]n(-c2ccccc2)c1=O	ST2 inh 51%
Cc1ccc(Cl)cc1NS(=O)(=O)c1ccc2[nH]c(=O)c(=O)[nH]c2c1	none
NC(=O)C1CCN([C@H]2[C@@H]3OC[C@@H](O3)[C@@H](NCc3cnc4ccccc4c3)[C@@H]2O)CC1	none
O=C(Nc1ccc([N+](=O)[O-])cc1)c1cccc(S(=O)(=O)N2CCOCC2)c1	none
O=C(NC1CCCC1)c1cc(-c2cccs2)on1	none
CC(C)NC(=O)c1cn(C)c(=O)c2c1c1ccccc1n2C	none
CN(CCc1ccccn1)[C@H]1[C@@H]2OC[C@@H](O2)[C@@H](NCc2ccc(F)cc2)[C@@H]1O	ST2 inh 32%
COC(=O)c1sc2ccccc2c1NC(=O)c1cc(OC)cc(OC)c1	none
COc1ccc(Nc2c(-c3ccco3)nc3ccc(Br)cn23)cc1	none
COc1cc(-c2nc(C=C3C(C)=Nc4ccccc43)c(O)o2)cc(OC)c1OC	ST2 inh 34%
COc1ccc(OC)c(/C=C2/C=C(c3cc(OC)ccc3OC)OC2=O)c1	ST2 inh 41%
CC(C)Nc1nc(-c2ccc([N+](=O)[O-])cc2)nc2ccccc12	none
O=C(CN1CCN(Cc2ccccc2F)C1=O)N1CCCC1	none
